Data on 40 compounds can be found in PubChem BioAssay (Tox21).

The structures appear in SMILES notation. Results filed as inconclusive are left out. Some compounds were tested as several samples or in several runs, with calls that do not always agree. The source made the active and inactive calls. Calls come from the whole dose curve; as a rule, active = well fitted cell-killing curve with a large enough effect in the repeat runs; inconclusive = weak or mixed curves, or effect the other way; inactive = no such curve, though single readings can be large or run the other way.
% is set by controls: 0 for no effect and ±100 for the full control effect; potency is the fitted concentration of half-maximal effect.

A short description of the experiment: qHTS assay to identify small molecule antagonists of the sonic hedgehog signaling (Shh) pathway - cell viability counter screen (AID 1259367). Note: nearly all actives have a fitted effect of over 55% in size. To be noted: NIH/3T3 Gli1-Luc viability, CellTiter-Fluor, 24 h; series mostly up to 92.4 µM; viability change, negative = cytotoxic: at the top concentration. The text has this:
National Center for Advancing Translational Sciences [NCATS]
NIH Chemical Genomics Center [NCGC]
U.S. Environmental Protection Agency [EPA]
National Institutes of Environmental Health Sciences [NIEHS]
National Toxicology Program [NTP]
U.S. Food and Drug Administration [FDA]
The sonic hedgehog (Shh) pathway is essential for normal embryonic development. Dysregulation of the Shh pathway can cause severe developmental defects in organs. Therefore chemicals that interfere with the pathway are potential developmental toxicants. A cell line designated 3T3Gli1-Luc (DMB/OARSA/CFSAN/FDA, Laurel, MD), a NIH/3T3 derived clone containing stably integrated Gli1-Luc reporter is used to detect chemical interference of the Shh pathway, by changes in the expression of the firefly Luc gene under the control of the Gli1 transcriptional response element. This cell line was used to screen Tox21 libraries for identifying and prioritizing the potential developmental toxicants that interfere Shh pathway. Conditioned medium-stimulated mode was used to screen for chemicals inhibiting Shh signaling. The cytotoxicity of the compounds was tested in parallel by measuring the cell viability using CellTiter-Fluor assay system (Promega, Madison, WI) in the same wells.
Tox21 Assay Protocol Summary:
3T3 Gli1-Luc cells were dispensed at 2,000 per well in 5uL of culture medium into white solid bottom 1536-well plates (Greiner Bio-One, Monroe, NC) using a Multidrop Combi (Thermo Scientific, Waltham, MA) dispenser. The assay plates were incubated at 37 C and 5% CO2 for 4hr, and then 23nL of compounds dissolved in DMSO and positive control were transferred using a Pintool station (Wako, San Diego, CA). The compound transfer was followed by the addition of 1ul conditioned medium or assay buffer using two separate tips of Flying Reagent Dispenser (FRD, Aurora Discovery, San Diego, CA). The assay plates were incubated at 37C and 5% CO2 for 24hr. For viability read, after 23hr of compound treatment, 1uL of CellTiter-Fluor reagent (Promega Corporation, Madison, WI) was added to each well of the assay plates using Flying Reagent Dispenser (FRD, Aurora Discovery, San Diego, CA) and incubated the assay plates at 37C for 1hr. The fluorescence signal was quantified using a ViewLux plate reader (Perkin Elmer, Shelton, CT).
As to `CC[N+](CC)(CC)CCOC(=O)C(C1CCCC1)C1CCCC1`, the “viability change, negative = cytotoxic” value was 25.1% [at 42.5 µM] (inactive).
The same measure, in the same setting: under `Oc1cc(Cl)cc(Cl)c1Cl` stands -8.09% (inactive); under `Cc1cc(-n2nc3ccc(Cl)cc3n2)c(O)c(C(C)(C)C)c1`, 0.541% [at 42.5 µM] (inactive); under `CCCCCCCCCCCCOC(=O)c1ccc(O)cc1`, 7.02% (inactive).
Same read-out and setting: the figure for `Cc1c(C)c2c(c(C)c1OC(=O)c1cccnc1)CC[C@@](C)(CCC[C@H](C)CCC[C@H](C)CCCC(C)C)O2` is 5.35% [at 42.5 µM] (inactive).
Consider `c1ccc(SSc2ccccc2)cc1`, for which the “viability change, negative = cytotoxic” value is 0.396% (inactive).
The same measure, in the same setting: the figure for `Cc1cc(C(C)(C)C)c(O)c(C)c1Cn1c(=O)n(Cc2c(C)cc(C(C)(C)C)c(O)c2C)c(=O)n(Cc2c(C)cc(C(C)(C)C)c(O)c2C)c1=O` is 2.58% (inactive).
On to `COc1cccc(OC)c1C(=O)O`, for which the “viability change, negative = cytotoxic” value was 0.945% (inactive).
The same measure, in the same setting: the figure for `CCC(=O)OC(=O)CC` is 4.94% (inactive); for `CC(C)Cn1cnc2c(N)nc3ccccc3c21` it is 4.21% [at 19 µM] (inactive); for `S=c1nccc[nH]1` it is 1.66% (inactive).
On the same count and under the same terms, under `c1ccsc1` stands 0.546% (inactive).
As to `CCCCCCCC`, the “viability change, negative = cytotoxic” value is 2.24% (inactive).
Turning to `CC(=O)[C@H]1CC[C@H]2[C@@H]3CCC4=CC(=O)CC[C@]4(C)[C@H]3CC[C@]12C`, the Potency result is “inactive”.
Regarding `CCN(CC)c1ccc2c(-c3ccc(S(=O)(=O)O)cc3S(=O)(=O)[O-])c3ccc(=[N+](CC)CC)cc-3oc2c1`, the Potency is 11.2 µM (active).
On to `O=C(O)c1ccc2cc(C(=O)O)ccc2c1`, for which the “viability change, negative = cytotoxic” value is 3.65% (inactive).
The same measure, in the same setting: under `CN1CCN2c3ccccc3Cc3ccccc3C2C1` (stereo not given) stands -15.5% [at 42.5 µM] (inactive).
As to `CCCCCCCCCCCCCC[N+](C)(C)Cc1ccccc1`, the Potency was 27.7 µM (active) and inactive.
For the compound `OCCN1CCN(CCCN2c3ccccc3Sc3ccc(C(F)(F)F)cc32)CC1`, the “viability change, negative = cytotoxic” value is -19.9% [at 42.5 µM] (inactive).
Still for that read-out and setting: under `Cc1c(F)c(N2CCNC(C)C2)cc2c1c(=O)c(C(=O)O)cn2C1CC1` (stereo not given) stands 3.75% [at 42.5 µM] (inactive); under `C#C[C@]1(O)CC[C@H]2[C@@H]3[C@H](C)CC4=C(CCC(=O)C4)[C@H]3CC[C@@]21C`, -7.06% [at 42.5 µM] (inactive).
Consider `FC(F)(F)c1cccc(Cl)c1`, for which the “viability change, negative = cytotoxic” value was -1.81% (inactive).
For `C#C[C@]1(OC(C)=O)CC[C@H]2[C@@H]3CCC4=C[C@@H](OC(C)=O)CC[C@@H]4[C@H]3CC[C@@]21C`, the “viability change, negative = cytotoxic” value was 4.01% [at 42.5 µM] (inactive).
For `O=C(O)c1cc(N=Nc2ccc([N+](=O)[O-])cc2)ccc1O`, the Potency was 30.1 µM (active).
Turning to `CC1(C)CC(O)CC(C)(C)N1`, the “viability change, negative = cytotoxic” value is -0.454% (inactive).
The same measure, in the same setting: the figure for `CC[C@H](C)COC(=O)/C=C/c1ccc(N=Cc2ccc(OC)cc2)cc1` is 1.71% (inactive); for `S=C([S-])NCCNC(=S)[S-].S=C([S-])NCCNC(=S)[S-].[Mn+2].[Zn+2]` it is 8.45% [at 42.5 µM] (inactive); for `C=CCn1c(=O)n(CC=C)c(=O)n(CC=C)c1=O` it is -2.86% (inactive).
The same measure, in the same setting: under `O=C1C(c2[nH]c3ccc(S(=O)(=O)O)cc3c2O)=Nc2ccc(S(=O)(=O)O)cc21` stands -11.7% (inactive).
Still for that read-out and setting: under `CC(C)CCCCCOC(=O)CCS` stands 3.25% (inactive); under `CC(C)(C)CC(C)(C)c1ccc(Nc2ccc(C(C)(C)CC(C)(C)C)cc2)cc1`, -1.41% [at 8.39 µM] (inactive).
Consider `COc1ccc2cc1Oc1ccc(cc1)C[C@H]1c3c(cc4c(c3Oc3cc5c(cc3OC)CCN(C)[C@@H]5C2)OCO4)CCN1C`, for which the Potency was 15 µM (active).
As for `COc1ccc(NC(=O)CC(C)=O)cc1`, the “viability change, negative = cytotoxic” value is 0.229% (inactive).
Same read-out and setting: the figure for `O=C1NC(=O)[C@@H]2CC=CC[C@H]12` is 2.81% (inactive); for `Cc1cc(C(C#N)c2ccc(Cl)cc2)c(Cl)cc1NC(=O)c1cc(I)cc(I)c1O` (stereo not given) it is 4.85% [at 42.5 µM] (inactive); for `CCCCCC(C)OC(=O)COc1ccc(Cl)c2cccnc12` (stereo not given) it is 2.1% (inactive).
Consider `O=[N+]([O-])c1ccc(F)c(Cl)c1`, for which the “viability change, negative = cytotoxic” value is 3.76% (inactive).
Same read-out and setting: under `Nc1nc(-c2ccccc2)cs1` stands -6.09% (inactive).
For the compound `O=c1c(O)c(-c2ccc(O)cc2O)oc2cc(O)cc(O)c12`, the Potency was 45.7 µM (active).
With `O=C(O)[C@H](O)[C@@H](O)[C@H](O[C@@H]1O[C@H](CO)[C@H](O)[C@H](O)[C@H]1O)[C@H](O)CO`, the “viability change, negative = cytotoxic” value was 4.86% [at 42.5 µM] (inactive).
